Test results reported in paper PMC7862700, “An all-to-all approach to the identification of sequence-specific readers for epigenetic DNA modifications on cytosine”.

Columns and labels:
Test in all cases: DAPPL (digital affinity profiling via proximity ligation, sequencing); 10 mM Tris-HCl pH 7.5, 50 mM NaCl, 1 mM DTT, 4% glycerol, room temperature, 30 min; GST-TFs on glutathione beads, 16-mer random dsDNA library, 0.1% formaldehyde crosslink after washing; high values mean tight binding
Conditions in all cases: protein: recombinant; tags: N-terminal GST; dsDNA, one strand shown
[1] = target: T1, FLI1 (Homo sapiens, UniProt Q01543 1-452)
T1 sequence: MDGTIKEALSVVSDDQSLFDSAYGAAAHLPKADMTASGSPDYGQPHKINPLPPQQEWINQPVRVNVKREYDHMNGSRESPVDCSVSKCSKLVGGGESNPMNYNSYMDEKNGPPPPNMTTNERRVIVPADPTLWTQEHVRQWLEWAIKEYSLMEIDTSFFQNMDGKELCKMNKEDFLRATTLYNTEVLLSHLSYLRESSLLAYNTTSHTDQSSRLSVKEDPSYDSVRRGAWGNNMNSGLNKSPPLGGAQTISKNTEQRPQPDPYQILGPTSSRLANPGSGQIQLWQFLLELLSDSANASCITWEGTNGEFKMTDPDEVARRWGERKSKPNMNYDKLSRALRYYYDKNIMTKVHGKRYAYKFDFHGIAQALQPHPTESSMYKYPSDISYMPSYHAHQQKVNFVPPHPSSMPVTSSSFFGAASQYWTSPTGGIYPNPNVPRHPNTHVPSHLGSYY
Procedure, shortened: (§1)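 Human transcription factors carrying a GST fusion were produced in yeast, bound to glutathione beads, tagged with DNA barcodes and pooled together with a tag-only sample. Each pool was held with 200 nmole of a random double-stranded 16-mer DNA library in Tris/NaCl/DTT/glycerol buffer for 30 min at room temperature, then washed, crosslinked in 0.1% formaldehyde, proximity-ligated with BsaI/T4 ligase (1 h, 37 °C), PCR-amplified and sequenced on an Illumina NextSeq500. Binding signal is the read frequency of each hexamer for a given factor divided by its frequency in the tag-only sample.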

[2] = target: T2, ELK1 (Homo sapiens, UniProt P19419 1-428)
T2 sequence: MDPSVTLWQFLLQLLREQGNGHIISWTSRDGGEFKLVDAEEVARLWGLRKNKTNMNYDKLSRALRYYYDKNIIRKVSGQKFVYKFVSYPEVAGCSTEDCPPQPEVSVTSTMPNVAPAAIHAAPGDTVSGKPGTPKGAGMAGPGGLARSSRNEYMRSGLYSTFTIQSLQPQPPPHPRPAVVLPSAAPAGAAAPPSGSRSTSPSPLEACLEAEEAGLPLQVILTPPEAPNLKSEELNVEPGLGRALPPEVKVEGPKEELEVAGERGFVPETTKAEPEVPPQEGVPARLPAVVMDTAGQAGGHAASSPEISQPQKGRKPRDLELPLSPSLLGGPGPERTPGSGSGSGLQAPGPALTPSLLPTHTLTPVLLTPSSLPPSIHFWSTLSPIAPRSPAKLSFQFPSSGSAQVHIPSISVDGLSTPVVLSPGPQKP
Procedure, shortened: as §1

[3] = target: T3, GABPA (Homo sapiens, UniProt Q06546 1-454)
T3 sequence: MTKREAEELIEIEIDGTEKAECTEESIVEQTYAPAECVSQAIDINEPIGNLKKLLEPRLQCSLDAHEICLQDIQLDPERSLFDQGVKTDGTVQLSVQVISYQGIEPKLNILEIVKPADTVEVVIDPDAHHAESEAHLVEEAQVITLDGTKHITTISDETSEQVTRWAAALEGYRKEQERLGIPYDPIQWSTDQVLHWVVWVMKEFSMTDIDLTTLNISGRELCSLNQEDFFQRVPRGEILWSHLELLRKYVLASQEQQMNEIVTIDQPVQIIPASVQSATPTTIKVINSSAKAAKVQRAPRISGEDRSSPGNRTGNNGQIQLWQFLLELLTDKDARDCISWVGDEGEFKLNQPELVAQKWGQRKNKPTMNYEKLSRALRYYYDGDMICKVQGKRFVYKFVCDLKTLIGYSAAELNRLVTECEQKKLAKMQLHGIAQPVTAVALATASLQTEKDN
Procedure, shortened: as §1

[4] = target: T4, ERG (Homo sapiens, UniProt P11308 1-479)
T4 sequence: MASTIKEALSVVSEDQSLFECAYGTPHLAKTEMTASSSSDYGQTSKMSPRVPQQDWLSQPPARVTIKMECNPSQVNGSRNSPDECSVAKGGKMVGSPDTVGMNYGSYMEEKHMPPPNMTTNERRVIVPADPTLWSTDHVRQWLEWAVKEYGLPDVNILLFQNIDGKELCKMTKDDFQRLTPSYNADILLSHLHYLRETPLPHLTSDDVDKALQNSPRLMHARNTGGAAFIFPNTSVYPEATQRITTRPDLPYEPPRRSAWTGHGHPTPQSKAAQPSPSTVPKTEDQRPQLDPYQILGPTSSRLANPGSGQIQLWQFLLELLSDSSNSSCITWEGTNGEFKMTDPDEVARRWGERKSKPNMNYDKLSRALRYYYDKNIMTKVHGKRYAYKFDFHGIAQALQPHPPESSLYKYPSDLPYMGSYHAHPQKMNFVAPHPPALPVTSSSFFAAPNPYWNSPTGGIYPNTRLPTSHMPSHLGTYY
Procedure, shortened: as §1

[5] = target: ELF1 (Homo sapiens, UniProt P32519 1-619)
Procedure, shortened: as §1

[6] = target: T5, EHF (Homo sapiens, UniProt Q9NZC4 1-300)
T5 sequence: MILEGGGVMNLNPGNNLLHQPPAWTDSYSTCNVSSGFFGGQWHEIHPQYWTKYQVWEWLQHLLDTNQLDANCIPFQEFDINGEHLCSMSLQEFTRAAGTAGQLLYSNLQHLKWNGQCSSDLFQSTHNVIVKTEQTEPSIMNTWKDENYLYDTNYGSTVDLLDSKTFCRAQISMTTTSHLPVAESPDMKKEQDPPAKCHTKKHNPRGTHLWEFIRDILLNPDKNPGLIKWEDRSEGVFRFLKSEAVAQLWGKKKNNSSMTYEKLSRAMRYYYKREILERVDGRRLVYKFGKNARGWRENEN
Procedure, shortened: as §1

[7] = target: SPI1 (Homo sapiens, UniProt P17947 1-270)
Procedure, shortened: as §1

[8] = target: T6, ELK3 (Homo sapiens, UniProt P41970 1-407)
T6 sequence: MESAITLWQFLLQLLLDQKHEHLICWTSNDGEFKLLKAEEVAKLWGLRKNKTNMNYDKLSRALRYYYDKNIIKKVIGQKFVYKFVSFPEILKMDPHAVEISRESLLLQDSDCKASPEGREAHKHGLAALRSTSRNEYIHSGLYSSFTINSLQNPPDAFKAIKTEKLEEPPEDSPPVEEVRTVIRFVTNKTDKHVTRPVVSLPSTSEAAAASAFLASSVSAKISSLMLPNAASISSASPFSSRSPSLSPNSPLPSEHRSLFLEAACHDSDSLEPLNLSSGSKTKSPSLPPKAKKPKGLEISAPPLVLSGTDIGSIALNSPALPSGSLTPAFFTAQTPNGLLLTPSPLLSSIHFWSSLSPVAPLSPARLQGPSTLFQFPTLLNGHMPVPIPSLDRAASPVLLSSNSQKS
Procedure, shortened: as §1

[9] = target: T7, FEV (Homo sapiens, UniProt Q99581 1-238)
T7 sequence: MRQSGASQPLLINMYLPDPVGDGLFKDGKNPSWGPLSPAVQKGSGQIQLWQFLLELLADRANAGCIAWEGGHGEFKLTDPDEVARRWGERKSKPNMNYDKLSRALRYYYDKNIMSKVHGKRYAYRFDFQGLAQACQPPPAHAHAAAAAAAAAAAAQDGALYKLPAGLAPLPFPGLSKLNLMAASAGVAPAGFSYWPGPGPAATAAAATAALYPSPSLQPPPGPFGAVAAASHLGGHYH
Procedure, shortened: as §1

[10] = target: ETV5 (Homo sapiens, UniProt P41161 1-510)
Procedure, shortened: as §1

[11] = target: T8, SPIC (Homo sapiens, UniProt Q8N5J4 1-248)
T8 sequence: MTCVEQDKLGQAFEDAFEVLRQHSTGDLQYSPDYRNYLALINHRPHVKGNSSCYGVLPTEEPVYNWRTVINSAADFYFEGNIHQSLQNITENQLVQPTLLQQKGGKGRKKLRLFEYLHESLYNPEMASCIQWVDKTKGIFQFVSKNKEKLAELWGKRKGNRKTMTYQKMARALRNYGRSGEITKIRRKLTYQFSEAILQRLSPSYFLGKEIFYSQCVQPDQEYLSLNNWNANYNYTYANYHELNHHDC
Procedure, shortened: as §1

[12] = target: ELF4 (Homo sapiens, UniProt Q99607 1-663)
Procedure, shortened: as §1

[13] = target: ETV1 (Homo sapiens, UniProt P50549 1-477)
Procedure, shortened: as §1

[14] = target: T9, ERF (Homo sapiens, UniProt P50548 1-548)
T9 sequence: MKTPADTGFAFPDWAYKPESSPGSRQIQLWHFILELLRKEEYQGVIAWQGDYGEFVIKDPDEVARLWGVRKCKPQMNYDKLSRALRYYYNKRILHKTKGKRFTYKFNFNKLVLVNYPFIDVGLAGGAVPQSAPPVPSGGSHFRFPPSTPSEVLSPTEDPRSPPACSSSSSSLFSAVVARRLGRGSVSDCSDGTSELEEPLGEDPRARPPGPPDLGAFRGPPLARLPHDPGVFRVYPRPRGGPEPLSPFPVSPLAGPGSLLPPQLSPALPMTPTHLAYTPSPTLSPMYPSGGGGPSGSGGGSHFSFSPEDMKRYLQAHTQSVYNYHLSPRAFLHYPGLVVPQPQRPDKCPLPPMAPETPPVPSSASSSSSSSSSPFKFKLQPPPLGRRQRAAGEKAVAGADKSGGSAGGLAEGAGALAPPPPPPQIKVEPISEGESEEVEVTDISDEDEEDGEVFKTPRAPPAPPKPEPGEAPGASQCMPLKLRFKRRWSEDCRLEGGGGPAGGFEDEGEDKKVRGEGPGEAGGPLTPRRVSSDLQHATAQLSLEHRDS
Procedure, shortened: as §1

[15] = target: T10, SPDEF (Homo sapiens, UniProt O95238 1-335)
T10 sequence: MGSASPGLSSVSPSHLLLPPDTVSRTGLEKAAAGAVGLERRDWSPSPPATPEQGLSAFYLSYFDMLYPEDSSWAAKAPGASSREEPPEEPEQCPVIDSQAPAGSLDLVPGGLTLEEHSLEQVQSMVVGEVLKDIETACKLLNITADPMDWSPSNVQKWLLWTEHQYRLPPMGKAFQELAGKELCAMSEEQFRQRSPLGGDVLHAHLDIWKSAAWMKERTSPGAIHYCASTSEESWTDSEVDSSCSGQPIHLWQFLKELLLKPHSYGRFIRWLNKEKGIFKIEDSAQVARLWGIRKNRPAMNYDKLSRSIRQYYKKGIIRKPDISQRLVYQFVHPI
Procedure, shortened: as §1

[16] = target: T11, ETV3 (Homo sapiens, UniProt P41162-2 1-143)
T11 sequence: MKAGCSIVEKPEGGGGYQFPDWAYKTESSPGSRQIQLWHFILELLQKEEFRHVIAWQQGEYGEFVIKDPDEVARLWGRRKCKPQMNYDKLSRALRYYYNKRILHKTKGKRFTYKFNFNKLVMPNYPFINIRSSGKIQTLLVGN
Procedure, shortened: as §1

[17] = target: ETV6 (Homo sapiens, UniProt P41212 1-452)
Procedure, shortened: as §1

[18] = target: SPIB (Homo sapiens, UniProt Q01892 1-262)
Procedure, shortened: as §1

[19] = target: T12, ETS2 (Homo sapiens, UniProt P15036 1-469)
T12 sequence: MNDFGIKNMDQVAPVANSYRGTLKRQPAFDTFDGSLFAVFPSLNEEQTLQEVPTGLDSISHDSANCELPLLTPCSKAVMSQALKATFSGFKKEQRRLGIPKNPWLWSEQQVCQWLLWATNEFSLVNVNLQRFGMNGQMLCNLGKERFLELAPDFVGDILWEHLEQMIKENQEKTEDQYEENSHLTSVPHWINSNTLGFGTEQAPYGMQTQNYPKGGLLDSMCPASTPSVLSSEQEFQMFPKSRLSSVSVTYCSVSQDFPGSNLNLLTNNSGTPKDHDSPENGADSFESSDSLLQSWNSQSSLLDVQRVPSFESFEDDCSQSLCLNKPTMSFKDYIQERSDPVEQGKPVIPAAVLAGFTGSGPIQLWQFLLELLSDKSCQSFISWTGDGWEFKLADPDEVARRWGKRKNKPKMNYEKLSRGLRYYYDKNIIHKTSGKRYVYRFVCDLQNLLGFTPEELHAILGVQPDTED
Procedure, shortened: as §1

ELF4, sequence (Q99607 whole entry): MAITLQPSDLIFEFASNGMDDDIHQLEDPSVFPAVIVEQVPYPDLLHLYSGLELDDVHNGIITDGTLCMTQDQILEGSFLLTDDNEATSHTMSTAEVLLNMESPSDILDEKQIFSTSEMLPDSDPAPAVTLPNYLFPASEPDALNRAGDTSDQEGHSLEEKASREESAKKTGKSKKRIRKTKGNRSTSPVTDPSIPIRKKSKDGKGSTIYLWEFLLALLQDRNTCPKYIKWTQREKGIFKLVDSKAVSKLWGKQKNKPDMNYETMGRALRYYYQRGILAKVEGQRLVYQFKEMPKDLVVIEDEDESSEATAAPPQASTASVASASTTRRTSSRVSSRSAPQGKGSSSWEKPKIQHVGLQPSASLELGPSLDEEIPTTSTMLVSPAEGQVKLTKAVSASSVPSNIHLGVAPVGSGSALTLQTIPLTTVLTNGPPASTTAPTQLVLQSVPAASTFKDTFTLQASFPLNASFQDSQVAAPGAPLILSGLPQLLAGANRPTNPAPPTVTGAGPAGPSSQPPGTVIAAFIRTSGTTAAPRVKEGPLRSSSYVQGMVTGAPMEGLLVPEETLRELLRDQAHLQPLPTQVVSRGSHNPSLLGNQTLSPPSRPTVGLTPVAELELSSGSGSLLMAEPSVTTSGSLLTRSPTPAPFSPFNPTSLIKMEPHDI
ETV5, sequence (P41161 whole entry): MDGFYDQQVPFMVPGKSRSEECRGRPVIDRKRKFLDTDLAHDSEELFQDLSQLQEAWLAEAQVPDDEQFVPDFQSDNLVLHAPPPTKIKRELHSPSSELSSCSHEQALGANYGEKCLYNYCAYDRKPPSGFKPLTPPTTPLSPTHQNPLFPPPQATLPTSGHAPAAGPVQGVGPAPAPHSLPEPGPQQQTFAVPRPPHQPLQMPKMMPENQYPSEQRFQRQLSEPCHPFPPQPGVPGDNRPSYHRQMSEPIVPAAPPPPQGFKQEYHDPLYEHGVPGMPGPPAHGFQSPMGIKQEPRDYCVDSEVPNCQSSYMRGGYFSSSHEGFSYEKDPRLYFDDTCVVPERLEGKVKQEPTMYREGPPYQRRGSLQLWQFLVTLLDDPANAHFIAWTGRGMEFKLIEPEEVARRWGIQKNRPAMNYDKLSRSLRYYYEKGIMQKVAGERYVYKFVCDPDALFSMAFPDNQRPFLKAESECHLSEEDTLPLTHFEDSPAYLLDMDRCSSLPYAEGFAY
ETV1, sequence (P50549 whole entry): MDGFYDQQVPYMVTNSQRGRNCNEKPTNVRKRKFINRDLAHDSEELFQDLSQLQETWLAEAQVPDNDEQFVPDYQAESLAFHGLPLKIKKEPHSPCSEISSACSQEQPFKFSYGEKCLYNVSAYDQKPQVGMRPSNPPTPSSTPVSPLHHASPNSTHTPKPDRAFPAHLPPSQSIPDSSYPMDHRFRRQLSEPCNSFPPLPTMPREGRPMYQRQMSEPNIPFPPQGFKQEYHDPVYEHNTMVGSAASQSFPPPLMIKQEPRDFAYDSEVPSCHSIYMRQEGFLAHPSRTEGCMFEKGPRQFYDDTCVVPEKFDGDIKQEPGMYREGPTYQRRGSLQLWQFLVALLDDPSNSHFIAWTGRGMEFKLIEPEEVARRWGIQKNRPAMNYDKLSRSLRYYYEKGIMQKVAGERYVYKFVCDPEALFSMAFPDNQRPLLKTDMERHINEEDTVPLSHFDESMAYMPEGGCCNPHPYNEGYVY
ELF1, sequence (P32519 whole entry): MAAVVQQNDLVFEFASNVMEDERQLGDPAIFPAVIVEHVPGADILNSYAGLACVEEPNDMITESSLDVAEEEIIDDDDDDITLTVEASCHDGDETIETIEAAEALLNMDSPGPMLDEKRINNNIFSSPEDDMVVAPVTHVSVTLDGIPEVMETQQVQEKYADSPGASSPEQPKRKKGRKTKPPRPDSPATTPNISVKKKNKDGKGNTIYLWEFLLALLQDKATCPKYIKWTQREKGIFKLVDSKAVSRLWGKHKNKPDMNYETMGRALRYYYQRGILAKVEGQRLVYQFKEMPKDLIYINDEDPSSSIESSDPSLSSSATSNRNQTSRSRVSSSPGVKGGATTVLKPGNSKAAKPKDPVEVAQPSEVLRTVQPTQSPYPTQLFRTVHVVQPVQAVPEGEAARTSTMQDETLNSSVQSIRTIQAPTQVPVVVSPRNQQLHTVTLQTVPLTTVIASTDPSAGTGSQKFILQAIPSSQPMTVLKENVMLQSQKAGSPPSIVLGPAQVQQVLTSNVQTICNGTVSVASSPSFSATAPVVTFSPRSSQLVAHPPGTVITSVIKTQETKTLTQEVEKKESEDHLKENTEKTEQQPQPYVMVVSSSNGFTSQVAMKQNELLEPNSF
ETV6, sequence (P41212 whole entry): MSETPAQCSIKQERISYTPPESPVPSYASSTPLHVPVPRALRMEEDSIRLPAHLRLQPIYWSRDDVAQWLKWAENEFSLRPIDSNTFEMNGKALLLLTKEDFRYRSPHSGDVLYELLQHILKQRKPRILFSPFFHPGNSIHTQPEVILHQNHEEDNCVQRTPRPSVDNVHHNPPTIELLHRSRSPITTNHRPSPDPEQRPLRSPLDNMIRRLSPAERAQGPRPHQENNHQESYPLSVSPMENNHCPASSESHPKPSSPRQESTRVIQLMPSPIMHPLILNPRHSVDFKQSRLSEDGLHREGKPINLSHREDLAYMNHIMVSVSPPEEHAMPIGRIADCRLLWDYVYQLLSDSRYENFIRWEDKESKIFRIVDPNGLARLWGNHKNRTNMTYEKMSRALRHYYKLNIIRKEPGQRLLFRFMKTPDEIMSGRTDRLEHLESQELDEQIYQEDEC
SPIB, sequence (Q01892 whole entry): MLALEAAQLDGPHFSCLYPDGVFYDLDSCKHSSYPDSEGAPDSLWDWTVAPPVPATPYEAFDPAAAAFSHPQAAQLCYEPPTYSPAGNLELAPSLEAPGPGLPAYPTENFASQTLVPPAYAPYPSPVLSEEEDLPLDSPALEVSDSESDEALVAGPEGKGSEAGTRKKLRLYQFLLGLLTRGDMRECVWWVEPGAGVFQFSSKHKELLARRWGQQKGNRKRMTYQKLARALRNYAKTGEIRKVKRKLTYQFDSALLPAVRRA

Sequence | binding signal [1] | binding signal [2] | binding signal [3] | binding signal [4] | binding signal [5] | binding signal [6] | binding signal [7] | binding signal [8] | binding signal [9] | binding signal [10] | binding signal [11] | binding signal [12] | binding signal [13] | binding signal [14] | binding signal [15] | binding signal [16] | binding signal [17] | binding signal [18] | binding signal [19]
CCCCGT | 1.05 fold enrichment (6-mer frequency, TF over GST control) | 1.08 fold enrichment (6-mer frequency, TF over GST control) | 1.02 fold enrichment (6-mer frequency, TF over GST control) | 1.1 fold enrichment (6-mer frequency, TF over GST control) | 1.06 fold enrichment (6-mer frequency, TF over GST control) | 1.13 fold enrichment (6-mer frequency, TF over GST control) | 1.1 fold enrichment (6-mer frequency, TF over GST control) | 1.09 fold enrichment (6-mer frequency, TF over GST control) | 1.01 fold enrichment (6-mer frequency, TF over GST control) | 1.03 fold enrichment (6-mer frequency, TF over GST control) | 1.05 fold enrichment (6-mer frequency, TF over GST control) | 1.07 fold enrichment (6-mer frequency, TF over GST control) | 1 fold enrichment (6-mer frequency, TF over GST control) | 1.13 fold enrichment (6-mer frequency, TF over GST control) | 1 fold enrichment (6-mer frequency, TF over GST control) | 1.06 fold enrichment (6-mer frequency, TF over GST control) | 1.08 fold enrichment (6-mer frequency, TF over GST control) | – | –
AGTGTC | 1.01 fold enrichment (6-mer frequency, TF over GST control) | 1.07 fold enrichment (6-mer frequency, TF over GST control) | 1.07 fold enrichment (6-mer frequency, TF over GST control) | 1.08 fold enrichment (6-mer frequency, TF over GST control) | 1.06 fold enrichment (6-mer frequency, TF over GST control) | 1.14 fold enrichment (6-mer frequency, TF over GST control) | 1.16 fold enrichment (6-mer frequency, TF over GST control) | 1.01 fold enrichment (6-mer frequency, TF over GST control) | – | 1.06 fold enrichment (6-mer frequency, TF over GST control) | 1.11 fold enrichment (6-mer frequency, TF over GST control) | 1.07 fold enrichment (6-mer frequency, TF over GST control) | 1.02 fold enrichment (6-mer frequency, TF over GST control) | – | 1.05 fold enrichment (6-mer frequency, TF over GST control) | 1.07 fold enrichment (6-mer frequency, TF over GST control) | 1.01 fold enrichment (6-mer frequency, TF over GST control) | 1.01 fold enrichment (6-mer frequency, TF over GST control) | 1.09 fold enrichment (6-mer frequency, TF over GST control)
